Measurements reported in PubChem BioAssay AID1159580 (chemical genetic matrix, 2015).
The campaign covered roughly 5,500 compounds. About 2,000 (36%) were called active. About 18% were inconclusive and are not listed. Cut-off read from the data, not from the text of the source: active = normalized growth mostly below about 0.91 (no sharp cut-off); inconclusive = no clear call, values can overlap the other calls; inactive = mostly above about 0.92. This is one part of the list.

Assay: chemical genetic growth profiling, strain panel (AID 1159580);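 note: tested at 20 µM; growth read once vehicle control cultures reached saturation at 30 °C; 1 = growth at the plate median or of vehicle wells; lower values mean less growth of the strain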
Details: growth OD
[1] = S. cerevisiae deletion strains, locus YDL101C, strain DUN1, hits give low values
[2] = S. cerevisiae deletion strains, locus YHR030C, strain SLT2, hits give low values
[3] = S. cerevisiae deletion strains, locus YJR075W, strain HOC1, hits give low values
[4] = S. cerevisiae deletion strains, locus YMR307W, strain GAS1, hits give low values
[5] = S. cerevisiae deletion strains, locus YPL055C, strain LGE1, hits give low values

Measured: normalized growth

O=C1Nc2ccccc2/C1=C\c1cccc([N+](=O)[O-])c1
inactive: S. cerevisiae deletion strains, locus YAR019C, strain CDC15, hits give low values 0.974 | S. cerevisiae deletion strains, locus YBL105C, strain PKC1, hits give low values 0.967 | S. cerevisiae deletion strains, locus YBR135W, strain CKS1, hits give low values 0.974 | S. cerevisiae deletion strains, locus YBR136W, strain MEC1, hits give low values 0.972 | S. cerevisiae deletion strains, locus YBR160W, strain CDC28, hits give low values 0.979 | S. cerevisiae deletion strains, locus YDL017W, strain CDC7, hits give low values 0.97 | S. cerevisiae deletion strains, locus YDL028C, strain MPS1, hits give low values 0.971 | [1] 0.97 | S. cerevisiae deletion strains, locus YDL108W, strain KIN28, hits give low values 0.968 | S. cerevisiae deletion strains, locus YDL132W, strain cdc53, hits give low values 0.962 | S. cerevisiae deletion strains, locus YDL214C, strain PRR2, hits give low values 0.983 | S. cerevisiae deletion strains, locus YDR052C, strain DBF4, hits give low values 0.97 | S. cerevisiae deletion strains, locus YDR054C, strain cdc34, hits give low values 0.957 | S. cerevisiae deletion strains, locus YDR226W, strain ADK1, hits give low values 0.969 | S. cerevisiae deletion strains, locus YDR477W, strain SNF1, hits give low values 0.971 | S. cerevisiae deletion strains, locus YER123W, strain YCK3, hits give low values 0.985 | S. cerevisiae deletion strains, locus YER133W, strain GLC7, hits give low values 1 | S. cerevisiae deletion strains, locus YFL009W, strain cdc4, hits give low values 0.965 | S. cerevisiae deletion strains, locus YFL029C, strain CAK1, hits give low values 0.982 | S. cerevisiae deletion strains, locus YFR003C, strain YPI1, hits give low values 0.965 | S. cerevisiae deletion strains, locus YFR019W, strain FAB1, hits give low values 0.987 | S. cerevisiae deletion strains, locus YFR028C, strain CDC14, hits give low values 0.961 | S. cerevisiae deletion strains, locus YGR040W, strain KSS1, hits give low values 0.967 | S. cerevisiae deletion strains, locus YGR052W, strain FMP48, hits give low values 1.02 | S. cerevisiae deletion strains, locus YGR092W, strain DBF2, hits give low values 0.921 | [2] 0.959 | S. cerevisiae deletion strains, locus YHR079C, strain IRE1, hits give low values 0.913 | S. cerevisiae deletion strains, locus YHR082C, strain KSP1, hits give low values 1.06 | S. cerevisiae deletion strains, locus YHR205W, strain SCH9, hits give low values 0.848 | S. cerevisiae deletion strains, locus YIL147C, strain SLN1, hits give low values 0.967 | S. cerevisiae deletion strains, locus YJL095W, strain BCK1, hits give low values 0.955 | S. cerevisiae deletion strains, locus YJL128C, strain PBS2, hits give low values 0.923 | S. cerevisiae deletion strains, locus YJL157C, strain FAR1, hits give low values 0.985 | S. cerevisiae deletion strains, locus YJR016C, strain ILV3, hits give low values 0.967 | S. cerevisiae deletion strains, locus YJR066W, strain TOR1 (second series), hits give low values 0.981 | S. cerevisiae deletion strains, locus YJR066W, strain TOR1, hits give low values 1.05 | S. cerevisiae deletion strains, locus YKL048C, strain ELM1, hits give low values 0.971 | S. cerevisiae deletion strains, locus YKL067W, strain YNK1, hits give low values 0.995 | S. cerevisiae deletion strains, locus YKL101W, strain HSL1, hits give low values 0.967 | S. cerevisiae deletion strains, locus YKL193C, strain SDS22, hits give low values 0.963 | S. cerevisiae deletion strains, locus YKL203C, strain TOR2, hits give low values 1.05 | S. cerevisiae deletion strains, locus YLR113W, strain HOG1, hits give low values 0.939 | S. cerevisiae deletion strains, locus YLR133W, strain CKI1, hits give low values 0.975 | S. cerevisiae deletion strains, locus YLR403W, strain SFP1, hits give low values 0.907 | S. cerevisiae deletion strains, locus YML070W, strain DAK1, hits give low values 0.993 | S. cerevisiae deletion strains, locus YMR001C, strain CDC5, hits give low values 0.97 | S. cerevisiae deletion strains, locus YMR205C, strain PFK2 (second series), hits give low values 0.994 | S. cerevisiae deletion strains, locus YMR277W, strain FCP1, hits give low values 0.969 | S. cerevisiae deletion strains, locus YNL006W, strain LST8, hits give low values 0.979 | S. cerevisiae deletion strains, locus YNL020C, strain ARK1, hits give low values 0.959 | S. cerevisiae deletion strains, locus YNL161W, strain CBK1, hits give low values 0.965 | S. cerevisiae deletion strains, locus YNL183C, strain NPR1, hits give low values 1.05 | S. cerevisiae deletion strains, locus YNL207W, strain RIO2, hits give low values 0.963 | S. cerevisiae deletion strains, locus YNL222W, strain SSU72, hits give low values 0.986 | S. cerevisiae deletion strains, locus YNL307C, strain MCK1 (second series), hits give low values 0.957 | S. cerevisiae deletion strains, locus YOL078W, strain AVO1, hits give low values 0.966 | S. cerevisiae deletion strains, locus YOL136C, strain PFK27, hits give low values 0.985 | S. cerevisiae deletion strains, locus YOR061W, strain CKA2, hits give low values 0.991 | S. cerevisiae deletion strains, locus YOR119C, strain RIO1, hits give low values 1.07 | S. cerevisiae deletion strains, locus YOR231W, strain MKK1, hits give low values 1.04 | S. cerevisiae deletion strains, locus YOR329C, strain SCD5, hits give low values 0.973 | S. cerevisiae deletion strains, locus YPL031C, strain PHO85, hits give low values 0.972 | S. cerevisiae deletion strains, locus YPL153C, strain RAD53, hits give low values 0.992 | S. cerevisiae deletion strains, locus YPL204W, strain HRR25, hits give low values 0.968 | S. cerevisiae deletion strains, locus YPL209C, strain IPL1, hits give low values 0.974 | S. cerevisiae deletion strains, locus YPL256C, strain CLN2, hits give low values 0.954 | S. cerevisiae deletion strains, locus YPR025C, strain CCL1, hits give low values 0.978 | S. cerevisiae deletion strains, locus YPR106W, strain ISR1, hits give low values 0.973 | S. cerevisiae deletion strains, locus YPR111W, strain DBF20, hits give low values 0.966 | S. cerevisiae deletion strains, strain NNK1, hits give low values 0.967 | S. cerevisiae deletion strains, strain TSCII, hits give low values 0.963

CN(C)c1ccc(/C=C2\C(=O)Nc3ccccc32)cc1
active: S. cerevisiae deletion strains, locus YER002W, strain NOP16, hits give low values 0.877 | S. cerevisiae deletion strains, locus YNL175C, strain NOP13, hits give low values 0.809 | S. cerevisiae deletion strains, locus YNL224C, strain SQS1, hits give low values 0.891 | S. cerevisiae deletion strains, locus YOR083W, strain WHI5 (second series), hits give low values 0.786
inactive: S. cerevisiae deletion strains, locus YAL040C, strain CLN3, hits give low values 0.95 | S. cerevisiae deletion strains, locus YCL061C, strain MRC1 (second series), hits give low values 0.993 | S. cerevisiae deletion strains, locus YDR363W, strain ESC2, hits give low values 0.963 | S. cerevisiae deletion strains, locus YGR229C, strain SMI1, hits give low values 0.93 | [3] 0.972 | [4] 0.984 | S. cerevisiae deletion strains, locus YNL197C, strain WHI3, hits give low values 0.942 | [5] 0.972

Clc1ccc(C=C2c3ccccc3-c3ccccc32)cc1
inactive: S. cerevisiae deletion strains, locus YAL013W, strain DEP1, hits give low values 0.988 | S. cerevisiae deletion strains, locus YBR229C, strain ROT2, hits give low values 0.973 | [1] 0.986 | S. cerevisiae deletion strains, locus YDL134C, strain PPH21, hits give low values 1 | S. cerevisiae deletion strains, locus YDR150W, strain NUM1, hits give low values 0.95 | S. cerevisiae deletion strains, locus YEL061C, strain CIN8, hits give low values 0.99 | S. cerevisiae deletion strains, locus YGR078C, strain PAC10, hits give low values 1 | [2] 0.873 | S. cerevisiae deletion strains, locus YHR087W, strain rtc3, hits give low values 0.986 | S. cerevisiae deletion strains, locus YJL187C, strain SWE1, hits give low values 1 | S. cerevisiae deletion strains, locus YJR043C, strain POL32, hits give low values 0.981 | [3] 0.979 | S. cerevisiae deletion strains, locus YLR039C, strain RIC1, hits give low values 0.967 | S. cerevisiae deletion strains, locus YLR058C, strain SHM2 (second series), hits give low values 0.972 | S. cerevisiae deletion strains, locus YLR085C, strain ARP6, hits give low values 0.996 | S. cerevisiae deletion strains, locus YLR262C, strain YPT6, hits give low values 0.855 | S. cerevisiae deletion strains, locus YML094W, strain GIM5, hits give low values 1.03 | S. cerevisiae deletion strains, locus YMR219W, strain ESC1, hits give low values 0.988 | S. cerevisiae deletion strains, locus YMR263W, strain SAP30, hits give low values 0.983 | [4] 1.03 | S. cerevisiae deletion strains, locus YNL128W, strain TEP1, hits give low values 0.984 | S. cerevisiae deletion strains, locus YNL153C, strain GIM3, hits give low values 0.965 | S. cerevisiae deletion strains, locus YNL298W, strain CLA4 (second series), hits give low values 0.949 | S. cerevisiae deletion strains, locus YNL322C, strain KRE1, hits give low values 1 | S. cerevisiae deletion strains, locus YNR030W, strain Alg12, hits give low values 0.957 | [5] 1.01 | S. cerevisiae deletion strains, locus YPL241C, strain CIN2, hits give low values 0.995 | S. cerevisiae deletion strains, locus YPR135W, strain CTF4, hits give low values 0.855 | S. cerevisiae strains, strain wild type, hits give low values 0.961
